Measured potencies and affinities stand elsewhere.
Legend:
Staphylococcus aureus = conditions: Concentration 32 ug.mL-1; ASSAY_TEST Inhibition of Bacterial Growth; detection method Absorption (OD600); MEDIA CAMHB; plate type 384well; NBS; CORNING #3640; time 18 hr
Escherichia coli = conditions: Concentration 32 ug.mL-1; ASSAY_TEST Inhibition of Bacterial Growth; detection method Absorption (OD600); MEDIA CAMHB; plate type 384well; NBS; CORNING #3640; time 18 hr

Structure (SMILES)	Inhibition (Staphylococcus aureus) [%]	Inhibition (Escherichia coli) [%]
CCN(CC)CC.C[C@@H](CC1O[C@H]([C@@H](O)CO)[C@@H](O)[C@H](O)[C@@H]1O)OP(=O)(O)O (stereo not given in full)	24.59	26.95
CCN(CC)CC.C[C@H](CC1O[C@H]([C@@H](O)CO)[C@@H](O)[C@H](O)[C@@H]1O)OP(=O)(O)O (stereo not given in full)	23.43	26.24
N.O=C(O)C1(O)C[C@@H](O)[C@H](O)[C@@H]([C@@H](O)CO)O1 (stereo not given in full)	25.6	22.94
CCN(CC)CC.C[C@@H](CC1O[C@H]([C@H](O)CO)[C@@H](O)[C@H](O)[C@@H]1O)OP(=O)(O)OC[C@H]1O[C@@H](n2cnc3c(N)ncnc32)[C@H](O)[C@@H]1O (stereo not given in full)	27.38	10.57
OC[C@@H](O)[C@H]1OC(O)C[C@@H](O)[C@@H]1O (stereo not given in full)	21.66	15.99
CCN(CC)CC.C[C@@H](CC1O[C@H]([C@@H](O)CO)[C@@H](O)[C@H](O)[C@@H]1O)OP(=O)(O)OC[C@H]1O[C@@H](n2cnc3c(N)ncnc32)[C@H](O)[C@@H]1O (stereo not given in full)	27.76	16.43
CCN(CC)CC.C[C@H](CC1O[C@H]([C@H](O)CO)[C@@H](O)[C@H](O)[C@@H]1O)OP(=O)(O)OC[C@H]1O[C@@H](n2cnc3c(N)ncnc32)[C@H](O)[C@@H]1O (stereo not given in full)	30.75	16.06
CC(=O)CC1O[C@H]([C@@H](O)CO)[C@@H](O)[C@H](O)[C@@H]1O (stereo not given in full)	21.72	24.3
CCN(CC)CC.O=P(O)(O)OC1C[C@@H](O)[C@H](O)[C@@H]([C@H](O)CO)O1 (stereo not given in full)	23.92	21.41
CCN(CC)CC.C[C@H](CC1O[C@H]([C@@H](O)CO)[C@@H](O)[C@H](O)[C@@H]1O)OP(=O)(O)OC[C@H]1O[C@@H](n2cnc3c(N)ncnc32)[C@H](O)[C@@H]1O (stereo not given in full)	25.31	11.12

From ChEMBL document CHEMBL4513143, “CO-ADD screening of University of Natural Resources and Life (Austria) compounds”
